Test results: PubChem BioAssay (NCI)
The panel holds about 79,000 compounds, 15% with a hit somewhere; the sample as a whole holds those more often. Unmarked numbers belong to inactive results. The source made the active and inactive calls. Cut-off read from the data, not from the text of the source: active = growth inhibition above about 70%; inactive = the rest.

How the values were obtained:
[1] = NCI Yeast Anticancer Drug Screen. Data for the rad50 strain (AID 155);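 note: 0% = growth of vehicle-only cultures of the same strain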; details: S. cerevisiae rad50 strain growth inhibition, hits give high values
Outline: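 Relative growth inhibition (compound vs vehicle) was measured in yeast with a defined repair-gene alteration.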

[2] = NCI Yeast Anticancer Drug Screen. Data for the mec2-1 strain (AID 157); details: S. cerevisiae mec2-1 strain, hits give high values
Outline: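 Each compound was tested on mec2-1 yeast, a strain altered in DNA damage repair or cell cycle control. Growth inhibition is reported relative to vehicle.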

[3] = NCI Yeast Anticancer Drug Screen. Data for the cln2 rad14 strain (AID 165);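 note: 0% = growth equal to vehicle treated cultures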; details: S. cerevisiae cln2 rad14 strain, hits give high values
Outline: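 Test compounds were added to cln2 rad14 yeast cultures; inhibition of growth was then determined by comparison with vehicle treatment.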

[4] = NCI Yeast Anticancer Drug Screen. Data for the bub3 strain (AID 167); details: S. cerevisiae bub3 mutant strain, hits give high values
Outline: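 Screening used yeast with an engineered genetic alteration affecting cell cycle control. Compound-exposed cultures were compared with vehicle cultures, and reduced growth was taken as inhibition.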

[5] = NCI Yeast Anticancer Drug Screen. Data for the mlh1 rad18 strain (AID 175); details: S. cerevisiae mlh1 rad18 strain growth inhibition, hits give high values
Outline: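 Inhibition values reflect reduced growth of mutant yeast versus vehicle-treated controls following compound exposure; the mutations affect DNA damage repair.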

[6] = NCI Yeast Anticancer Drug Screen. Data for the sgs1 mgt1 strain (AID 161);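 note: 0% = growth of cultures given vehicle only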; details: S. cerevisiae sgs1 mgt1 strain, hits give high values
Outline: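 Inhibition of yeast growth, normalised to vehicle-treated controls, is reported for a strain bearing genetic alterations in DNA damage repair.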

[7] = at 5.0 µM (retest, dose inferred, filed as 0.5)
[8] = at 50.0 µM (retest, dose inferred, filed as 5.0)

Structure (SMILES) | growth inhibition [1, 7] | growth inhibition [1, 8] | growth inhibition ([1]; at 50.0 µM) | growth inhibition [2, 7] | growth inhibition [2, 8] | growth inhibition ([2]; at 50.0 µM) | growth inhibition [3, 7] | growth inhibition [3, 8] | growth inhibition ([3]; at 50.0 µM) | growth inhibition [4, 7] | growth inhibition [4, 8] | growth inhibition ([4]; at 50.0 µM) | growth inhibition [5, 7] | growth inhibition [5, 8] | growth inhibition ([5]; at 50.0 µM) | growth inhibition [6, 7] | growth inhibition [6, 8]
C[N+](C)(C)CC1Cc2ccccc2C1=O (stereo not drawn) | 25% | 98% (active) | 90% (active) | 20% | 99% (active) | 93.2% (active) | 10% | 85% (active) | 90.5% (active) | 32% | 99% (active) | 91.5% (active) | 26% | 99% (active) | 92.5% (active) | – | –
CCCCCN1C(=O)C2C(C1=O)C1(Cl)C(Cl)=C(Cl)C2(Cl)C1(Cl)Cl (stereo not drawn) | 37% | 95% (active) | 97% (active) | 35% | 97% (active) | 96.4% (active) | 16% | 95% (active) | 95.2% (active) | 12% | 96% (active) | 97.5% (active) | 33% | 96% (active) | 95.6% (active) | – | –
CC/C(=C\c1ccccc1)[N+](=O)[O-] | 64% | 99% (active) | – | 11% | 100% (active) | – | 14% | 99% (active) | – | 28% | 100% (active) | – | -13% | 98% (active) | – | 25% | 100% (active)
CCCCCCCNC(=O)CI | 42% | 99% (active) | – | 13% | 100% (active) | – | 9% | 94% (active) | – | 52% | 100% (active) | – | 23% | 99% (active) | – | 33% | 100% (active)
O=[N+]([O-])/C=C/c1ccc([N+](=O)[O-])cc1 | 96% (active) | 99% (active) | – | 81% (active) | 100% (active) | – | 31% | 99% (active) | – | 94% (active) | 100% (active) | – | 15% | 99% (active) | – | 99% (active) | 100% (active)
CCC1CC[N-]CC1.CCC1CC[N-]CC1.N#C[S-].N#C[S-].[Cd] | 26% | 85% (active) | – | 16% | 56% | – | 4% | 54% | – | 5% | 42% | – | -16% | 57% | – | 11% | 71% (active)
O=C1c2ccccc2C[CH]1[Hg][Cl] (stereo not drawn) | 99% (active) | 99% (active) | 99.2% (active) | 100% (active) | 100% (active) | 99.5% (active) | 99% (active) | 99% (active) | 96.2% (active) | 99% (active) | 99% (active) | 98.7% (active) | 99% (active) | 99% (active) | 99.3% (active) | – | –
C[C](=O)[Hg][O]c1ccc(N=Cc2ccccc2O)cc1 | 99% (active) | 99% (active) | – | 100% (active) | 100% (active) | – | 99% (active) | 99% (active) | – | 100% (active) | 99% (active) | – | 99% (active) | 99% (active) | – | 100% (active) | 100% (active)
[I][Hg][CH2]C1OCCOC1[CH2][Hg][I] (stereo not drawn) | 1% | 3% | 99.5% (active) | -39% | 2% | 99.7% (active) | -2% | 4% | 99.2% (active) | -8% | -6% | 99.5% (active) | -1% | 3% | 99.2% (active) | – | –
COc1cc(/C=C/[N+](=O)[O-])cc(OC)c1OC | 34% | 99% (active) | – | 22% | 99% (active) | – | 13% | 99% (active) | – | 19% | 100% (active) | – | -8% | 99% (active) | – | 48% | 100% (active)
CC(Cc1ccc2c(c1)OCO2)NN (stereo not drawn) | -2% | 37% | – | -5% | 6% | – | -5% | -8% | – | 2% | 34% | – | -20% | 16% | – | -2% | 59%
CC/C(=C\c1ccc(Cl)c(Cl)c1)[N+](=O)[O-] | 97% (active) | 99% (active) | – | 52% | 100% (active) | – | 13% | 99% (active) | – | 60% | 99% (active) | – | 14% | 99% (active) | – | 99% (active) | 100% (active)
CCC(CC)COC(=O)CI | 33% | 97% (active) | – | 19% | 79% (active) | – | 15% | 40% | – | 50% | 86% (active) | – | -20% | 87% (active) | – | 28% | 99% (active)
